Results from PubChem BioAssay (NCI).
Compounds without any hit were thinned out: in the full panel of roughly 83,000, 20% have a hit.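 96-well plates, one dose, 48 hours. Percent growth reported; active if below 10.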 Unmarked numbers belong to inactive results. Active and inactive are the calls of the source.

Key:
Experiment in all cases: NCI-60 one-dose screen, 48 h (100 = growth as untreated, 0 = no growth, -100 = all killed)
Conditions in all cases: 10 µM unless noted
NCI-H23 lung = test system: NCI-H23 lung
NCI-H226 lung = test system: NCI-H226 lung
NCI-H322M lung = test system: NCI-H322M lung
HOP-62 NSCLC = test system: HOP-62 NSCLC
NCI-H460 lung = test system: NCI-H460 lung
HOP-92 NSCLC = test system: HOP-92 NSCLC
NCI-H522 lung = test system: NCI-H522 lung
A549/ATCC NSCLC = test system: A549/ATCC NSCLC
786-0 renal = test system: 786-0 renal
COLO 205 colon = test system: COLO 205 colon

| Compound | growth (NCI-H23 lung) | growth (NCI-H226 lung) | growth (NCI-H322M lung) | growth (HOP-62 NSCLC) | growth (NCI-H460 lung) | growth (HOP-92 NSCLC) | growth (NCI-H522 lung) | growth (A549/ATCC NSCLC) | growth (786-0 renal) | growth (COLO 205 colon) |
| --- | --- | --- | --- | --- | --- | --- | --- | --- | --- | --- |
| COC(=O)[C@H]1[C@H](OC)[C@@H](OC(=O)/C=C/c2ccncc2)CC2CN3CCc4c([nH]c5cc(OC)ccc45)[C@@H]3C[C@@H]21 (stereo not given in full) | 97% | 73.7% | 78.4% | 78.5% | 92.5% | 1.2% (active) | 72% | 82.9% | 83.5% | 79.2% |
| COc1cc(C2C=C(C)N=C3SC=C(C)N32)cc(OC)c1OC (stereo not given) | -27.7% (active) | 2.75% (active) | 13.6% | -62.1% (active) | -39% (active) | -32.4% (active) | -87.1% (active) | -19.2% (active) | -69% (active) | -75.9% (active) |
| COc1cc(/C=C2\CCCC3=C2NC(C)=NC3c2cc(OC)c(OC)c(OC)c2)cc(OC)c1OC (stereo not given) | 33.9% | 37.7% | 41.1% | 22% | -28% (active) | 70.7% | 51.8% | 16.2% | 18% | 19.2% |
| O=C1CCC/C=C\C[C@H]2C=CC(=O)/C2=C/C[C@H](C/C=C\CC(F)(F)F)O1 | -8.61% (active) | 8.07% (active) | 17.5% | -11.7% (active) | -30.5% (active) | -24.4% (active) | -50.8% (active) | 1.72% (active) | -73.9% (active) | -44.4% (active) |
| O=C1N=C(c2c(-c3[nH]c(=O)c4ccc(Br)cc4c3O)c(O)c3ccccc3c2O)C(=O)c2cc(Br)ccc21 | -43% (active) | -30.4% (active) | -3.29% (active) | -52.9% (active) | -80.9% (active) | -13.2% (active) | -31.4% (active) | -32.2% (active) | -63.2% (active) | 73.1% |
| CS(=O)(=O)N(c1cc(-c2ccc3ncnc(Nc4cccc(Cl)c4)c3c2)cnc1Cl)S(C)(=O)=O | 18.3% | 30.1% | -1.94% (active) | 19.2% | 14.1% | -20.5% (active) | 19.6% | 9.62% (active) | 17.5% | 2.1% (active) |
| COc1ccc(/C(=N\O)c2cc(OC)c(OC)c(OC)c2)c(OC)c1N | 34.7% | 78.2% | 48.4% | 39.7% | 6.35% (active) | 78.7% | -9.39% (active) | 43.2% | 34.7% | -0.741% (active) |
| O=C(Nc1cccc(C(F)(F)F)c1)Nc1ccc(OCc2nnc(-c3ccccc3)o2)c(F)c1 | 35.7% | 56.3% | 61.6% | 56.1% | 6.12% (active) | -8.2% (active) | 1.68% (active) | 29.9% | 60.4% | 32.6% |
| CCNCc1ccncc1 | 105% | 103% | 104% | 104% | 102% | 107% | 91% | 99.4% | 97.7% | 106% |
| COc1ccc(/C=C/c2nc(N3CCOCC3)c3cc(F)c(F)cc3n2)cc1OC | 34.8% | 33.2% | 70.2% | 86.8% | 36.4% | 33.7% | 26% | 30.9% | 45.4% | 15.6% |
| Nc1c(C(=O)Nc2cccc(C(F)(F)F)c2)sc2nc3c(cc12)CCCCCC3 | 8.82% (active) | 5.69% (active) | 10.6% | -1.22% (active) | 4.27% (active) | -14.2% (active) | 36.2% | -45.2% (active) | -71.7% (active) | 48.5% |
| COc1ccc(/C=C/C(=O)c2cc(OC)c(OC)c(OC)c2)cc1OCc1cn(Cc2ccc(F)cc2)nn1 | 103% | 76.8% | 33.6% | 4.52% (active) | 95.8% | 55.9% | 26.4% | 29.7% | 49.3% | 66.4% |
| Cc1cc(C)c(S(=O)(=O)N2CCN(c3cc4c(cc3F)c(=O)c(C(=O)O)cn4C3CC3)CC2)c(C)c1 | 57.4% | 71.8% | 74.7% | 57.3% | 39.5% | 46.9% | 67.3% | 20.3% | 75.6% | 57.6% |
